Test results as given in PubChem BioAssay AID684 (PCMD, 2007).
Out of some 62,000 compounds screened, about 95 (0.2%) were called active. The sample as a whole holds a higher share of actives than the screen did. Unmarked numbers belong to inactive results. Rule as the data show it: active = inhibition above about 20% (passing the limit was not always enough); inactive = the rest. Where a SMILES comes first, the peptide text is derived from it. [ ]: non-standard residue; d: D form. ξ: configuration not given here. ξV = CC(C)C(N)C(=O)O

biological target: Coagulation factor XII (Homo sapiens) (UniProt P00748); experiment: human factor XIIa inhibitors, primary screen, biochemical, pooled compound mixtures, fluorogenic substrate (AID 684); conditions: purified FXIIa, at 5 µM, active compounds read high;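 also: 0% = enzyme without compound and 100% = no enzyme blank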
Sequence (P00748 20-372 limits assumed): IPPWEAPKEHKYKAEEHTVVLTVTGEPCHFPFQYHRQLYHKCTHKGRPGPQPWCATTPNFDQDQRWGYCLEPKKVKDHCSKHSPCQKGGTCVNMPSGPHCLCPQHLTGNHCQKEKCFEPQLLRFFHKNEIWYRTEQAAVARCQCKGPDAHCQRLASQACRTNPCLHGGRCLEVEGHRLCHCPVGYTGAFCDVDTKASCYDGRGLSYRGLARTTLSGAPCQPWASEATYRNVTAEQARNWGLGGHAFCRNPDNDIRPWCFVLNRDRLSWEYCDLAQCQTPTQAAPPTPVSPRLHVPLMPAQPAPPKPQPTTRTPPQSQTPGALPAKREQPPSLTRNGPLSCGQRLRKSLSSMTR
Sequence (P00748 373-615 limits assumed): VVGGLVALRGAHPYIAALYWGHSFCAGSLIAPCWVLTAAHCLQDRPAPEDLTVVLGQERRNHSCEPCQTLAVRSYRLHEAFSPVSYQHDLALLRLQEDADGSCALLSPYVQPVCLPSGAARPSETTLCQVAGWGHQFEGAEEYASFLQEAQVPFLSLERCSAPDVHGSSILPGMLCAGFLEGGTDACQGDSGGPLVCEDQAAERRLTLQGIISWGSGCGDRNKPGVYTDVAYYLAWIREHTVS

| SMILES | inhibition |
| --- | --- |
| Cc1ccc(S(=O)(=O)c2c(N)n(C)c3nc4ccccc4nc23)cc1 | -4.52% |
| Cn1nnc(NC(=O)CSc2ncn[nH]2)n1 | 4.66% |
| CCC1CCCCN1CCNS(=O)(=O)c1ccc2c(c1)CCN2C(C)=O (configuration not stated) | -15.6% |
| COc1ccc(C(=O)c2oc3ccc(Br)cc3c2NC(C)=O)cc1 | 1.19% |
| CCC(=O)N1CCN=C1SCc1ccc(F)cc1 | 11.4% |
| CC(=O)Nc1ccc(S(=O)(=O)Nc2nc3n(n2)C(c2ccccc2)CC(=O)N3)cc1 (configuration not stated) | -18.2% |
| O=C1CCC(=O)N1CCOP1(=O)COc2ccccc2OC1 | 2.03% |
| Cc1nnc(SCc2cc(=O)[nH]c(N3CCN(Cc4ccccc4)CC3)n2)s1 | 2.33% |
| C=CCn1c(CSc2nc3ccccc3s2)nnc1SCC(=O)NCc1ccco1 | -0.43% |
| O=C(CNC(=O)c1ccc(Cl)cc1Cl)NCC(=O)Nc1ccccc1N1CCOCC1 | 6.48% |
| C=CCn1c(=O)c2ccccc2n2c(SCC(=O)N3CCCc4ccccc43)nnc12 | -6.74% |
| Cn1c(=NC(=O)C2CC2)sc2cc(F)cc(F)c21 | 6.96% |
| O=C(NCc1cccnc1)c1cn(-c2ccccc2)nc1-c1cccs1 | 5.99% |
| CCN1CCN(c2c(Cl)cccc2NC(=O)c2ccc(Br)o2)CC1 | 10.2% |
| CCC(Sc1nncn1C)C(=O)Nc1nnc(-c2ccc(Cl)cc2)s1 (configuration not stated) | 15.7% |
| COc1cccc(NC(=O)CN(C)S(=O)(=O)c2ccc(C)cc2)c1 | 23% (active) |
| COc1ccc(S(=O)(=O)N2CCCC(C(=O)Nc3ccc(NC(=O)c4ccccn4)cc3)C2)cc1 (configuration not stated) | 9.91% |
| CCOC(=O)Cc1c(C)nc2c(C#N)c(C)nn2c1C | -16% |
| CCN1C(=O)/C(=C\N2CCN(c3ccccc3)CC2)SC1=S | 4.83% |
| CC(=O)NC(C(=O)NCC(N)=O)C(C)C (configuration not stated) (Ac-[ξV]-Gly-NH2) | 1.26% |
| COc1cccc(Nc2nnc(SCC(=O)N3CC(C)OC(C)C3)s2)c1 (configuration not stated) | -0.74% |

| SMILES | inhibition |
| --- | --- |
| CC1CCC(NC(=O)c2ccc(N3CCCC3=O)cc2)CC1 (configuration not stated) | -12.2% |
| CC(=O)Cc1nsc(NC(=O)c2csc3c2CCCC3)n1 | -19% |
| Cc1cc2ccccc2n2c(SCC(=O)N3CCN(C(=O)c4ccco4)CC3)nnc12 | -6.12% |
| O=C1CC(N2CCN(C(c3ccccc3)c3ccccc3)CC2)C(=O)N1 (configuration not stated) | 1.87% |
| Cc1nn(-c2cc(Cl)ccc2N)c(=O)c2ccccc12 | 4.62% |
| Cn1c(=O)c2[nH]c(NCC3CCCO3)nc2n(-c2ccccc2)c1=O (configuration not stated) | -14.8% |
| CC(C)C[C@H](NC(=O)NCCc1ccc(Cl)cc1)C(=O)O | 5.46% |
| CCCC(C)n1[nH]c(=O)c2c(C)cc(C)nc21 (configuration not stated) | 3.26% |
| Cc1ccc(Nc2cc(=O)n(C3CCCCC3)c(=O)[nH]2)cc1C | 5.68% |
| Cc1nn(-c2ccccc2)c(CC(C)(C)C(=O)O)c1C(=O)O | -11.5% |
| C=CCn1cnc2scc(-c3ccccc3)c2c1=O | 12.3% |
| CCCS(=O)(=O)N1CCCC(C(=O)NCCN2CCCCC2C)C1 (configuration not stated) | 1.05% |
| N#Cc1ccc(OCCN2C(=O)NC3(CCSC3)C2=O)cc1 (configuration not stated) | 18.5% |
| CC(C)CCNc1nc(N2CCCC2)c2c(c1C#N)CCN(C)C2 | -51.8% |
| COc1ccc(OC)c2[nH]c(=O)c(CCNC(=O)C(C)(C)C)cc12 | -10.9% |
| CC12CCC(C(=O)N3CCN(c4ncccn4)CC3)(c3nc4ccccc4nc31)C2(C)C (configuration not stated) | 11.8% |
| CC1=C(C(N)=O)C(c2ccc3c(c2)OCO3)n2nc(-c3cccc(C)c3)nc2N1 (configuration not stated) | 6.61% |
| N#Cc1ccc(CSc2nnc(-c3ccccn3)n2-c2ccc(Cl)cc2)cc1 | -14.6% |
| COC(=O)C1=C(C)Nc2ncnn2C1c1ccco1 (configuration not stated) | 15.1% |
| Cc1ccc2[nH]c(=O)c(-c3nc4c(C)cccn4c3NCc3ccco3)cc2c1 | -0.355% |
| C=CCNC(=O)CCCC(=O)NCC=C | 0.65% |
